Only some compounds are listed: those with a hit (about 5.4% of all), similar ones and a draw of the others.
CtBP-E1A blk: inhibitors of CtBP/E1A interaction; AID 651724; AlphaScreen GST-E1A/His-CtBP binding, 1536-well; stronger effect = lower value; activity change, % (no concentration beside the values); actives 0.49% (n = 340,000); in the data active = activity change below about -65%; inconclusive = mostly about -30% to -63%; note: % is set by controls: 0 for no effect and ±100 for the full control effect
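AlphaScreen with 125 nM GST-E1A and 125 nM His-CtBP (5X stocks) in Tris pH 8.0, 300 mM NaCl, BSA, Tween 20, TCEP. Compounds preincubated 2 h at 37 deg C, then glutathione donor/nickel acceptor beads added for 1 h at 37 deg C in dark.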
Six1-Eya2 inh: Six1/Eya2 interaction inhibition; Q15475+O00167; AlphaScreen GST-Six1/His-Eya2 binding, biochemical; stronger effect = lower value; activity change, % (test concentration not listed); actives 0.56% (n = 360,000); in the data active = activity change below about -65%; inconclusive = mostly about -30% to -63%; note: % is set by controls: 0 for no effect and ±100 for the full control effect
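Compounds are tested against tagged Six1 and Eya2 proteins bridged by glutathione donor and nickel acceptor beads; after a one-hour incubation at 37 °C without light, AlphaScreen emission is recorded.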
RORgamma inh: inhibitors of mouse ROR gamma transcriptional activity; Drosophila S2 Gal4-RORgamma UAS-luciferase reporter, 20 h; AID 2551; actives 5.4% (n = 310,000); Potency, µM (doses to about 53.6 µM), for inactives: at the top dose activity change, negative = inhibition, most hits filed as inhibitors; P51450; note: potency is the fitted concentration of half-maximal effect; % is set by controls: 0 for no effect and ±100 for the full control effect; nearly all actives have a fitted effect of over 60% in size
Target sequence (P51450 whole entry, looked up, the tested form may be a part): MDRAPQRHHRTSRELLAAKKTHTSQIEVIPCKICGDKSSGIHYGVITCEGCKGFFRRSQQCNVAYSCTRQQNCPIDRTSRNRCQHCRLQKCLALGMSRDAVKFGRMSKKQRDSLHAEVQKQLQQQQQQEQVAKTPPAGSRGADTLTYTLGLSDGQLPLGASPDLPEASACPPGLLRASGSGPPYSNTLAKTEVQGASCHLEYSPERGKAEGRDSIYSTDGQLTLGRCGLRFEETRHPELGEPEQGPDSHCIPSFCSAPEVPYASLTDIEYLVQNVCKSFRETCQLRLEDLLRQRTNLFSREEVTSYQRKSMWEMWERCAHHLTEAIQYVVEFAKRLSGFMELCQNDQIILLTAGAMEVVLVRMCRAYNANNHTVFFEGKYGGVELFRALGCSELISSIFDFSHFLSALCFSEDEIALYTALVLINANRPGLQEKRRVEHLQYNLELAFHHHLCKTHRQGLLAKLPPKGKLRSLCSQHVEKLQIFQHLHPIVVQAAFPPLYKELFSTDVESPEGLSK
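Using a luciferase readout, inhibitors were identified by reduced reporter activity in Drosophila cells coexpressing a copper-inducible Gal4–ROR gamma fusion and UAS-driven Photinus luciferase, incubated 20 hr after 700 uM copper sulfate.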
p53 reactivation: re-activators of mutant p53. AID 504706. actives 0.063% (n = 320,000). Potency, µM (series often up to 92.2 µM), for inactives: at the highest dose activity change, positive = activation, hits mostly activators. H1299 p53-A138V BP100-luciferase reporter, luminescence, 24 h; note: potency is the fitted concentration of half-maximal effect; % of control where 0% means no effect; nearly all actives have a fitted effect of over 45% in size
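p53-null H1299 cells stably carrying temperature-sensitive p53-A138V and a BP100-luciferase reporter were pinned with compounds (4-point, 1:5 series) and held 24 hrs at 37 deg C. Luminescence was read 10 min after detection reagent.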
VP16 counter: counter-screen for ROR gamma inhibitors: Gal4-VP16 reporter; Drosophila S2 Gal4-VP16 UAS-luciferase, luminescence, 20 h; Potency, µM (titrated, usually from 53.6 µM), for inactives: top-dose activity, negative = inhibition, hits mostly inhibitors; actives 3.5% (n = 310,000);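 note: Gal4-VP16 expression switched on by copper sulfate through the metallothionein promoter; potency is the fitted concentration of half-maximal effect; % is set by controls: 0 for no effect and ±100 for the full control effect; nearly all actives have a fitted effect of over 50% in size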
* = called active by the depositor; ? = inconclusive; · = no result given; [ ] = another dose, or the depositor's remark. Unless noted, calls come from the whole dose curve; as a rule, active = well fitted curve in the direction sought with a large enough effect; inconclusive = small, poorly fitted or top-dose-only effect, or another doubt; inactive = no such curve, though single readings can be large; an effect the other way counts as inactive or inconclusive.

SMILES	CtBP-E1A blk	Six1-Eya2 inh	RORgamma inh	p53 reactivation	VP16 counter
Cc1ccc(/C=N\NC(=O)COc2ccc(C)cc2[N+](=O)[O-])cc1	2	-1	-11%	5%	6%
CCOC(=O)CC1Sc2ccccc2NC1=O (configuration not stated)	10	1	37%	-15%	-2%
CC(C)c1ccc(NC(=S)N2CCCC2)cc1	8	4	10µM*	?	?
NS(=O)(=O)c1ccc(CCNC(=O)c2ccc(NC3=NC4CS(=O)(=O)CC4S3)cc2)cc1 (configuration not stated)	2	7	-30%	13%	1%
CCOC(=O)C(c1ccccc1)C(Nc1ccc(F)cc1)c1ccccn1 (configuration not stated)	·	0	17%	-6%	11%
CCCCc1ccc(NC(=S)N2CCCC2)cc1	5	2	11µM*	18%	10µM*
O=C1CCC[C@@H]2CC(NCc3ccc(Cl)c(Cl)c3)C[C@@H]3CCN1[C@H]23 (some centres not stated)	·	·	-8%	·	-7%
NC(=O)c1nsc(C(=O)N(CC(=O)NC2CCCC2)c2cccc(C(F)(F)F)c2)c1N	-6	1	-23%	-1%	-10%
O=C(Nc1ccc(Cl)cc1)/C(=C/c1cccc(O)c1)c1nc2ccccc2s1	-1	2	11µM*	1%	20µM*
Cc1ccc(NC(=S)Nn2cnnc2)c(C)c1	·	·	-14%	4%	1%
Cc1ccc(C)c(NC(=S)NC2CC3CCCC(C2)N3CC(C)C)c1 (configuration not stated)	-2	-3	14µM*	0%	?
O=C(N/N=C/C(Cl)=C/c1ccc([N+](=O)[O-])cc1)C(=O)Nc1ccc(C(=O)O)cc1	-98*	-19	-3%	27%	15%
CCOC(=O)C1=NN(C(=O)c2ccccc2)C(O)(c2ccc(C)cc2)C1 (configuration not stated)	-2	2	10µM*	8%	28µM*
N#CCCCS(=O)(=O)c1nc2ccccc2s1	·	·	-18%	·	-4%
Nc1nc2nc(-c3ccccc3)cc(=O)n2[nH]1	7	1	-24%	-1%	-20%
Cc1cccnc1NC(=O)NC(=O)c1ccc(C(C)(C)C)s1	-14	6	-9%	19%	-17%
COc1ccc(C(C(=O)NC(C)(C)C)N(CCc2ccccc2)C(=O)CCC(=O)Nc2cc(C)on2)cc1 (configuration not stated)	-9	-18	32%	6%	18%
CCOC(=O)N1CCC(N(CCN(C)C)C(=S)Nc2ccc(Oc3ccccc3)cc2)CC1	-28	-16	11µM*	3%	-16%
COc1cccc2sc(Nc3nc4ccc(NC(C)=O)cc4s3)nc12	-7	0	14%	?	-12%
Cc1cccc(NC(=S)N2CCCCCC2)c1C	5	0	?	10%	?
O=C1COc2ccc(C(=O)COC(=O)c3ncc(Cl)c(Cl)c3Cl)cc2N1	9	2	·	5%	·
CN(CC(=O)Nc1ccccc1Cl)C(=O)c1ccc(COc2ccccc2)cc1	8	-4	·	8%	·
CCN(CC)c1ccc(-c2sc(Nc3ccccc3)n[n+]2-c2ccc(F)cc2)cc1	-2	2	10µM*	·	17%
C/C(=N\NC(=O)c1cccc2ccccc12)c1ccccn1	-92*	-91*	·	·	·
CC(C)(C)C(=O)COC(=O)c1cc(-c2cccnc2)nc2ccccc12	2	-5	?	-4%	35µM*
SMILES	CtBP-E1A blk	Six1-Eya2 inh	RORgamma inh	p53 reactivation	VP16 counter
COc1cnc(-c2ccccc2)nc1Oc1cccc(C)c1	23	31	33%	-2%	0%
C[C@H](NC(=O)c1nc[nH]c1C(=O)N1CCN(c2ccccc2)CC1)C(=O)OCc1ccccc1	-17	-11	?	14%	-15%
S=C1SCN(CC2CC2)CN1CC1CC1	7	3	7.9µM*	2%	7.1µM*
C/C(N[C@@H]1CSCC1O)=C1/C(=O)CC2[C@@H]1C2(C)C (some centres not stated)	·	·	?	·	4%
Cc1cccc(C(=O)Nc2cccc(C(=O)N/N=C/c3ccccn3)c2)c1	·	?	1%	6%	5%
CC(=O)Nc1ccc(-n2cc(-c3ccccc3)[nH]c2=S)cc1	·	2	?	2%	-3%
COc1ccc(-c2nnc(NC(=O)c3ccc(S(=O)(=O)N4CCCc5ccccc54)cc3)o2)cc1	-25	-14	0.28µM*	5%	0.5µM*
C=CCCCCCCCCCCCC(O)CC(O)COC(C)=O (configuration not stated) (tested in a mixture with another compound)	·	·	7%	·	-4%
COc1ccc(C(N)c2csc(Nc3ncccn3)n2)cc1 (configuration not stated)	-83*	-85*	·	·	·
Cc1onc(-c2c(F)cccc2Cl)c1C(=O)NC(=S)NCc1cccnc1	18	-3	16µM*	-19%	?
Cc1ccc(C(=O)/C=C/Nc2ccccc2C(N)=O)cc1	-1	0	0.5µM*	10%	2.8µM*
CCN(Cc1ccc(OC)c(F)c1)C(C)C(=O)Nc1ccc(S(=O)(=O)N2CCCC2)cc1 (configuration not stated)	-18	-5	·	-4%	·
CCCNC(=S)Nc1ccc(Oc2ccccc2)cc1	-5	-4	13µM*	-3%	11µM*
COc1ccc(NC(=O)c2nc3ccccc3s2)cc1	0	1	-41%	?	?
N#Cc1ncc(-c2ccc3c(c2)OCCOCCOCCOCCOCCO3)nc1C#N	3	0	11µM*	-24%	4.5µM*
CCOc1ccc2nc(NC(=O)c3ccoc3C)sc2c1	-10	-7	?	?	11µM*
COCCCNC(=S)NNC(=O)c1ccccc1Br	0	0	2.5µM*	-4%	-15%
CC(C)=CCC/C(C)=C/CNC(=O)C[C@H]1C[C@H](C(=O)N2CCCCC2)[C@@]2(C)c3[nH]c4cc(CCC(=O)N(C)C)ccc4c3CCN2C1=O	-6	-4	·	-1%	·
Cc1nc2ccccc2n1Cc1ccccc1	·	3	1%[1.91 µM]	3%	?
N#CCCn1c(=O)c(-c2ccc(Cl)cc2)nc2cnc(N3CCOCC3)nc21	·	·	17%	·	3%
c1ccc2c(Nc3nc4c(s3)CCCC4)cccc2c1	-19	-18	13µM*	13%	?
O=c1[nH]c(C2CC2)nc2sc3c(c12)CCCC3	1	0	10%	-2%	16%
C=CCC(Nc1ccccc1)C12C=CC(O1)C(C(=O)OC)=C2C(=O)OC (configuration not stated)	1	-1	5.6µM*	-23%	6.3µM*
CCN(CC)CCNC(=O)Cn1cnc2sc(C)c(S(=O)(=O)N3CC(C)CC(C)C3)c2c1=O (configuration not stated)	-8	5	-4%	2%	-2%
CC12CCC(=O)N1C(C(=O)Nc1nc3c(F)cc(F)cc3s1)CS2 (configuration not stated)	-1	-3	-31%	-2%	3.5µM*
Cc1ccc(-c2nc3ccccc3n2C)o1	-1	0	11µM*	10%	?
C[N+](C)(C)CCCNC(=O)c1ccc(/C=N/O)nc1	?	-69*	-4%	-2%	1%
Cc1noc(C)c1C(=O)Nc1nccs1	-2	-3	-19%	7%	2%
